High-throughput results deposited in PubChem BioAssay by ICCB-Longwood Screening Facility, Harvard Medical School.
AID504770 – growth inhibitors of E. coli YBA685 in a screen for V. cholerae RctB (chromosome II replication) inhibitors. E. coli YBA685 rctB-dependent plasmid, OD600 growth, 3 h; hits give low values. z-score (concentration not given with the values). 0.27% of 130,000 active. AID 504770; in the data active = z-score below about -2, passing the limit was not always enough
Mtb MbtI inh – inhibitors of Mycobacterium tuberculosis siderophore enzyme MbtI; inhibition, % (concentration not given with the values); 0.89% of 100,000 active; purified MbtI enzyme, fluorescence intensity read-out; P9WFX0; in the data active = inhibition mostly above about 56%, no sharp cut-off; inactive = mostly below about 77%
Mtb MenB inh – inhibitors of Mycobacterium tuberculosis MenB enzyme; P9WNP5; MenB enzyme assay, absorbance read-out; inhibition, % (no concentration beside the values); 0.43% of 100,000 active; AID 540299; in the data active = inhibition above about 21%, passing the limit was not always enough
Target sequence (P9WNP5 whole entry, looked up): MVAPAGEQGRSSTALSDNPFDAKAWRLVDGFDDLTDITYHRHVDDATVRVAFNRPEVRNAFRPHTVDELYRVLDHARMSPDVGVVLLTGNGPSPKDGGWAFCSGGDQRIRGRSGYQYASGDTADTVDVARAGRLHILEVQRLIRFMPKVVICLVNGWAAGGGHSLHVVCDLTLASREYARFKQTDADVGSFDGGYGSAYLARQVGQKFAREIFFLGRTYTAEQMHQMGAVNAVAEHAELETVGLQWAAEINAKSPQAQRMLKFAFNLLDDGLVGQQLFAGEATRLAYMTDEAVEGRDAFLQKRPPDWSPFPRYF
Polio RdRp inh – poliovirus RNA polymerase inhibition; P03300; poliovirus polymerase elongation, fluorescence polarization; hits give low values; % elongation, % (compound at 16.7 µg/mL); 0.66% of 150,000 active; in the data active = % elongation below about 90%
* hit, by the source's call; . = not tested or not shown. An excerpt weighted towards active compounds, which were near 1.4% of everything screened.

SMILES	AID504770	Mtb MbtI inh	Mtb MenB inh	Polio RdRp inh
C=CCNC(=S)N1CCC(C(=O)c2ccc(C)cc2)CC1	-0.15	1.6	-16.2	101.0
COc1cccc(C(=O)Nc2cc3cc(OC)ccc3oc2=O)c1	.	.	.	85.0*
O=C(Nc1ccc2c(c1)OCO2)c1cnn2c(C(F)(F)F)cc(-c3ccco3)nc12	-0.05	-7.0	-16.8	99.0
CCOc1ccc(/C=C(\C#N)C(=O)Nc2sc3c(c2C(=O)OC)C(C(=O)OC)CC3)cc1OC (configuration not stated)	.	.	.	73.0*
CCn1cc(C(=O)O)c(=O)c2cc(F)c(N3CCN(C(C)=O)CC3)cc21	-3.05*	107.2	-10.5	109.0
Cc1nc2ccccc2c(=O)[nH]1	-0.7	-0.8	13.6	96.0
S=c1n(CN2CCOCC2)c2ccccc2n1-c1ccccc1	0.2	99.0*	-6.9	72.0*
COc1ccccc1NC(CC(=O)c1ccccc1)C(=O)O (configuration not stated)	0.45	.	-8.8	106.0
O=C(CN1CCN(c2ncnc3scc(-c4ccc(Cl)cc4)c23)CC1)NC1CC1	-4.9*	-5.4	-5.6	105.0
C=CCn1c(C(C)Oc2ccc(Cl)cc2Cl)n[nH]c1=S (configuration not stated)	-0.75	38.4	-15.7	103.0
Cc1cc(C)c2[nH]c(O)c(N=NC(=S)NCC3CCCO3)c2c1 (configuration not stated)	0.05	-13.9	-20.3	97.0
CCCC(C)C1C(C#N)=C(N)Oc2cc(N)ccc21 (configuration not stated)	0.6	7.8	-2.1	106.0
O=C1c2ccccc2C(=O)C1c1cc(=O)[nH]c2ccccc12	-0.65	6.0	-167.7	87.0*
CCn1cc(C(=O)O)c(=O)c2cc(F)c(N3CCNCC3)nc21	-3.55*	-31.4	6.1	104.0
COc1ccc(NC(=O)CCc2nc3cc(S(=O)(=O)N4CCCCC4)ccc3n2C)cn1	0.4	95.0*	-26.5	79.0
NS(=O)(=O)c1ccc(NC(=O)C2CCCNC2=O)cc1 (configuration not stated)	0.1	-2.5	17.1	101.0
Cc1ccc(C(c2nnnn2C(C)(C)C)N2CCC(C)CC2)cc1 (configuration not stated)	-2.1	-7.0	-13.0	103.0
O=c1[nH]c(-c2cc(Br)cs2)nc2ccccc12	-0.3	.	.	.
COc1ccc(C(=O)Nc2nc3c(s2)CCc2cc(OC)ccc2-3)cc1	.	.	.	80.0*
Cc1[nH]c(=S)n(CC2CCCO2)c1C (configuration not stated)	1.35	94.6*	12.2	95.0
CCC(=O)N(c1nnc(SCC(=O)N2CCCc3ccccc32)s1)C1CC1	-0.3	-11.6	-12.2	104.0
COc1ccc(NC(=O)CC2SC(=Nc3ccccc3)N(c3ccccc3)C2=O)cc1 (configuration not stated)	0.25	-1.4	-22.8	103.0
CC(C)(Oc1ccccc1OC(=O)c1ccccc1)C(=O)CBr	0	61.5*	.	102.0
CC1CC(=S)Nc2ccccc2S1 (configuration not stated)	-0.15	24.2	-23.9	102.0
Oc1nc2ccccn2c1-c1c(O)nc2ccccn12	1.6	5.6	.	21.0*
SMILES	AID504770	Mtb MbtI inh	Mtb MenB inh	Polio RdRp inh
CC1CCN(S(=O)(=O)c2ccc(S(=O)(=O)N3CCCN(Cc4ccccc4)C3)cc2)CC1	1.4	0.0	35.8*	104.0
C1CCC(N2CCN(C3CCCC3)CC2)C1	-0.3	-7.0	32.3*	99.0
CCOC(=O)c1c(-c2ccc(C)cc2)csc1NC(=O)c1cc(-c2ccc(OC)cc2)on1	.	.	.	105.0
O=C(Cc1cc(F)cc(F)c1)Nc1ccccn1	-1.4	.	.	.
C=CCOC(=O)COc1ccc(Oc2ccccc2)cc1	-0.25	-13.8	-32.4	94.0
CCN1C(=O)c2cccc3c(NC(=O)c4cccc(OC)c4)ccc1c23	-1	0.5	-14.3	101.0
CN=c1scc(C)n1NC(=O)Nc1ccc(Cl)cc1	-0.75	-0.8	7.0	101.0
CCN(Cc1nc(-c2ccc(OC)cc2)no1)S(=O)(=O)c1c(C)cc(C)cc1C	-0.7	6.0	-5.9	99.0
CCOC(=O)c1c(-c2ccc(C)cc2)csc1NC(=O)c1cc(=O)c2cc(C)ccc2o1	.	.	.	61.0*
CCCCSc1nc(O)c(CCC(C)C)c(=O)[nH]1	-0.9	-0.1	-16.3	102.0
CCOC(=O)c1ccc(-n2c(N)c(C(=O)NCC3CCCO3)sc2=S)cc1 (configuration not stated)	-0.6	92.3*	-12.7	96.0
Cc1nc2ccccc2c2oc(C(=O)NCCN3CCCCCC3)cc12	-0.3	.	.	.
Cn1c(SCC(=O)NC(=O)Nc2ccccc2F)nc2cc(S(N)(=O)=O)ccc21	-0.3	96.0*	-38.5	85.0*
O=c1cc(O)c2ccccc2[nH]1	-0.85	55.2	-154.7	101.0
COc1ccc2c(c1)CC/C(=C/c1cccc(O)c1)C2=O	1.5	17.6	-0.4	102.0
O=C1Cc2ccccc2C(=O)N1Cc1ccc2c(c1)OCO2	-0.25	-4.3	.	75.0*
COc1ccc(C(=O)CSc2nc3ccccc3[nH]2)c(OC)c1	-0.7	.	.	.
CCOC(=O)c1c(NC(=O)c2cc(-c3ccc(OC)c(OC)c3)on2)sc2c1CCCC2	.	.	.	98.0
CCSc1n[nH]c(C(F)(F)F)n1	0.3	18.9	-5.0	104.0
N#CC(C(=O)c1ccco1)c1nc2ccccc2[nH]1 (configuration not stated)	0.25	98.3*	-7.6	106.0
Oc1c(Br)cc(Cl)cc1/C=N/c1ccccn1	-1.3	162.8	-104.0	75.0*
Cc1cc(Cl)ccc1OCC(=O)Nc1sc2c(c1C#N)CCC2	0.25	.	-0.9	80.0*
CCn1cc(C(=O)O)c(=O)c2cc(F)c(F)cc21	-1.35	-211.2	-27.3	100.0
CCc1ccc(C2CC(c3ccccc3)=NN2C(=O)CCCC(=O)O)cc1 (configuration not stated)	0	-5.5	-31.5	98.0
Cc1ccc(Nc2nnns2)cc1C	-0.95	59.9*	-18.4	94.0
SMILES	AID504770	Mtb MbtI inh	Mtb MenB inh	Polio RdRp inh
CCOCCn1c(=NC(=O)C(C)(C)C)sc2cc(S(C)(=O)=O)ccc21	-0.5	-1.9	-7.5	106.0
CC(NC(=O)c1ccc(Cl)cc1Cl)C(=O)NC1CCCCC1 (configuration not stated)	-0.05	.	.	.
Fc1cccc2c1CNC(=S)N2	-1.3	81.7*	-18.3	100.0
COc1ccc2c(c1)Cc1sc(NC(=O)c3cccc(C)c3)nc1-2	.	.	.	56.0*
CCN(C(=O)NC1(C(F)(F)F)Oc2ccc(Cl)cc2O1)C1CCCCC1 (configuration not stated)	0.2	70.9*	-20.2	100.0
CN(C)CCCNc1nn2c(=O)c3ccccc3nc2c2ccccc12	-0.05	-103.2	-4.1	82.0*
COc1ccc(CC(=O)Nc2ccc(-c3nnc4n3CCCCC4)cc2)cc1	-0.7	-11.2	-11.4	106.0
COc1ccc(CNC(=O)Nc2cn(CC(C)C)c(=O)c3ccccc23)c(OC)c1	.	.	.	-10.0*
COc1ccc([C@H]2[C@@H](C(=O)O)c3ccccc3C(=O)N2Cc2ccc3c(c2)OCO3)cc1	0	4.2	6.1	38.0*
Cc1ccc(-c2cnnn2-c2ccc(-c3csc(C)n3)cc2)cc1	-0.5	-2.3	-10.5	101.0
CC1(C)CC(N2COc3ccc4c5c(oc4c3C2)C(=O)c2ccccc2C5=O)CC(C)(C)N1	2.3	18.5	-13.2	96.0
CCc1ccc(CN2CCC(N3CCCCC3)CC2)cc1	2	.	-14.6	95.0
S=C(NC1CCCCC1)Sc1ccc(Cl)cc1	-0.9	56.3*	-15.7	94.0
